# From PubChem BioAssay (NCI)
# Where “and” joins values, the source holds several entries; their conditions need not be identical. Equal values may be shown once. About 83,000 compounds went through this panel and 20% of them were active in at least one assay; those are over-represented in the sample as a whole.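 Cells were grown in 96-well plates and exposed to the test compound at a single concentration for 48 hours; results are reported as percent growth, with values below 10 considered active.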 Calls of active or inactive are those of the source.
# Key:
# Experiment in all cases: NCI-60 one-dose screen, 48 h (100 = growth as untreated, 0 = no growth, -100 = all killed)
# [1] = tested on: HCT-15 colon
# [2] = tested on: HT29 colon
# [3] = tested on: SNB-75 CNS
# [4] = tested on: SNB-19 CNS
# [5] = tested on: U251 CNS
# [6] = tested on: PC-3 prostate
# [7] = tested on: SK-MEL-5 melanoma
# [8] = tested on: UACC-62 melanoma
# [9] = tested on: LOX IMVI melanoma
# [10] = tested on: SK-MEL-28 melanoma
# [11] = tested on: SK-MEL-2 melanoma
# [12] = tested on: EKVX NSCLC
# [13] = tested on: UO-31 renal
# [14] = tested on: TK-10 renal
# [15] = tested on: ACHN renal
# [16] = tested on: CAKI-1 renal
# [17] = tested on: CCRF-CEM leukemia
# [18] = tested on: MOLT-4 leukemia
# [19] = tested on: A498 renal
structure (smiles),measurement,setting,value
S=C1SCN(CCc2ccccc2)CN1CCc1ccccc1,growth,[1]; 10 µM,95.1% (inactive)
same,growth,[2]; 10 µM,95.8% (inactive)
same,growth,[3]; 10 µM,87.5% (inactive)
same,growth,[4]; 10 µM,105% (inactive)
same,growth,[5]; 10 µM,91.3% (inactive)
same,growth,[6]; 10 µM,93.6% (inactive)
same,growth,[7]; 10 µM,89% (inactive)
same,growth,[8]; 10 µM,94.9% (inactive)
same,growth,[9]; 10 µM,90.9% (inactive)
same,growth,[10]; 10 µM,92.4% (inactive)
same,growth,[11]; 10 µM,105% (inactive)
same,growth,[12]; 10 µM,109% (inactive)
same,growth,[13]; 10 µM,70.6% (inactive)
same,growth,[14]; 10 µM,82.1% (inactive)
same,growth,[15]; 10 µM,110% (inactive)
same,growth,[16]; 10 µM,90.5% (inactive)
same,growth,[17]; 10 µM,57.3% (inactive)
same,growth,[18]; 10 µM unless noted,76.8% (inactive)
CC(=O)O[C@H]1C(=O)[C@@]2(C)[C@H]([C@H](OC(=O)c3ccccc3)[C@]3(O)C[C@H](OC(=O)[C@H](O)[C@@H](NC(=O)c4ccccc4)c4ccccc4)C(C)=C1C3(C)C)[C@]1(OC(C)=O)CO[C@@H]1C[C@@H]2O,growth,[1]; 0.01 µM,87.3% (inactive)
same,growth,[1]; 2.5 µM,13.2% (inactive)
same,growth,[1]; 5 µM,12.4% (inactive)
same,growth,[1]; 10 µM,-26.2% (active) and 11.5% (inactive)
same,growth,[2]; 0.01 µM,3.27% (active)
same,growth,[2]; 2.5 µM,-29.4% (active)
same,growth,[2]; 5 µM,-21.4% (active)
same,growth,[2]; 10 µM,-21.5% (active) and -18.2% (active)
same,growth,[3]; 0.01 µM,-1.17% (active)
same,growth,[3]; 2.5 µM,-28% (active)
same,growth,[3]; 5 µM,-16.7% (active)
same,growth,[3]; 10 µM,-38.5% (active) and -19.3% (active)
same,growth,[4]; 0.01 µM,30% (inactive)
same,growth,[4]; 2.5 µM,25.9% (inactive)
same,growth,[4]; 5 µM,30.1% (inactive)
same,growth,[4]; 10 µM,31.4% (inactive) and 35.6% (inactive)
same,growth,[5]; 0.01 µM,27.9% (inactive)
same,growth,[5]; 2.5 µM,12.3% (inactive)
same,growth,[5]; 5 µM,13.9% (inactive)
same,growth,[5]; 10 µM,10.6% (inactive) and 15.9% (inactive)
same,growth,[6]; 0.01 µM,25% (inactive)
same,growth,[6]; 2.5 µM,26.2% (inactive)
same,growth,[6]; 5 µM,34.7% (inactive)
same,growth,[6]; 10 µM,-45.5% (active) and 37.3% (inactive)
same,growth,[7]; 0.01 µM,18% (inactive)
same,growth,[7]; 2.5 µM,4.29% (active)
same,growth,[7]; 5 µM,17.5% (inactive)
same,growth,[7]; 10 µM,34.6% (inactive) and 13% (inactive)
same,growth,[8]; 0.01 µM,24.9% (inactive)
same,growth,[8]; 2.5 µM,34.2% (inactive)
same,growth,[8]; 5 µM,40.3% (inactive)
same,growth,[8]; 10 µM,41.8% (inactive) and 42.9% (inactive)
same,growth,[9]; 0.01 µM,35.4% (inactive)
same,growth,[9]; 2.5 µM,9.12% (active)
same,growth,[9]; 5 µM,42.1% (inactive)
same,growth,[9]; 10 µM,35.1% (inactive) and 42.3% (inactive)
same,growth,[10]; 2.5 µM,71.3% (inactive)
same,growth,[10]; 5 µM,76.6% (inactive)
same,growth,[10]; 10 µM,75.7% (inactive)
same,growth,[11]; 0.01 µM,72.5% (inactive)
same,growth,[11]; 2.5 µM,3.85% (active)
same,growth,[11]; 5 µM,21.3% (inactive)
same,growth,[11]; 10 µM,25.7% (inactive) and 32% (inactive)
same,growth,[12]; 0.01 µM,60.7% (inactive)
same,growth,[12]; 2.5 µM,35% (inactive)
same,growth,[12]; 5 µM,40.5% (inactive)
same,growth,[12]; 10 µM,47.1% (inactive) and 41.5% (inactive)
same,growth,[13]; 0.01 µM,103% (inactive)
same,growth,[13]; 2.5 µM,42.6% (inactive)
same,growth,[13]; 5 µM,42.7% (inactive)
same,growth,[13]; 10 µM,9.24% (active) and 39.3% (inactive)
same,growth,[14]; 0.01 µM,87.7% (inactive)
same,growth,[14]; 2.5 µM,44.7% (inactive)
same,growth,[14]; 5 µM,46.1% (inactive)
same,growth,[14]; 10 µM,18.4% (inactive) and 43.6% (inactive)
same,growth,[15]; 0.01 µM,95.3% (inactive)
same,growth,[15]; 2.5 µM,42.4% (inactive)
same,growth,[15]; 5 µM,44.8% (inactive)
same,growth,[15]; 10 µM,25.4% (inactive) and 43.1% (inactive)
same,growth,[16]; 0.01 µM,93.4% (inactive)
same,growth,[16]; 2.5 µM,22.2% (inactive)
same,growth,[16]; 5 µM,23.1% (inactive)
same,growth,[16]; 10 µM,25.1% (inactive) and 23.4% (inactive)
same,growth,[19]; 0.01 µM,61.7% (inactive)
same,growth,[19]; 2.5 µM,74.4% (inactive)
same,growth,[19]; 5 µM,96.2% (inactive)
same,growth,[19]; 10 µM,93.6% (inactive) and 52.1% (inactive)
same,growth,[17]; 0.01 µM,11.7% (inactive)
same,growth,[17]; 2.5 µM,2.13% (active)
same,growth,[17]; 5 µM,5.52% (active)
same,growth,[17]; 10 µM,7.71% (active) and 5.2% (active)
same,growth,[18]; 0.01 µM,48.2% (inactive)
same,growth,[18]; 10 µM,22.8% (inactive)
O=C1C(Cl)=C(Cl)C(Cl)(Cl)C(Cl)C1(Cl)Cl (centres undefined),growth,[1]; 10 µM,91.3% (inactive)
same,growth,[2]; 10 µM,99.5% (inactive)
same,growth,[3]; 10 µM,88.9% (inactive)
same,growth,[4]; 10 µM,108% (inactive)
same,growth,[5]; 10 µM,103% (inactive)
same,growth,[6]; 10 µM,101% (inactive)
same,growth,[7]; 10 µM,106% (inactive)
same,growth,[8]; 10 µM,98.7% (inactive)
same,growth,[9]; 10 µM,96.2% (inactive)
same,growth,[10]; 10 µM,114% (inactive)
same,growth,[11]; 10 µM,100% (inactive)
same,growth,[12]; 10 µM,105% (inactive)
same,growth,[13]; 10 µM,84.5% (inactive)
same,growth,[14]; 10 µM,98.9% (inactive)
same,growth,[15]; 10 µM,100% (inactive)
same,growth,[16]; 10 µM,99% (inactive)
same,growth,[19]; 10 µM,115% (inactive)
same,growth,[17]; 10 µM,94.9% (inactive)
same,growth,[18]; 10 µM unless noted,94.8% (inactive)
Nc1nc(N)c2cc(Sc3ccc4ccccc4c3)ccc2n1,growth,[1]; 10 µM,22.6% (inactive)
same,growth,[2]; 10 µM,9.75% (active)
same,growth,[3]; 10 µM,53.5% (inactive)
same,growth,[4]; 10 µM,35.7% (inactive)
same,growth,[5]; 10 µM,27.4% (inactive)
same,growth,[6]; 10 µM,35.6% (inactive)
same,growth,[7]; 10 µM,23.4% (inactive)
same,growth,[8]; 10 µM,27.3% (inactive)
same,growth,[9]; 10 µM,21% (inactive)
same,growth,[10]; 10 µM,61.7% (inactive)
same,growth,[11]; 10 µM,75.3% (inactive)
same,growth,[12]; 10 µM,38.2% (inactive)
same,growth,[13]; 10 µM,22% (inactive)
same,growth,[14]; 10 µM,49.5% (inactive)
same,growth,[15]; 10 µM,28.2% (inactive)
same,growth,[16]; 10 µM,17.3% (inactive)
same,growth,[19]; 10 µM,58.5% (inactive)
same,growth,[17]; 10 µM,38.2% (inactive)
same,growth,[18]; 10 µM unless noted,18.4% (inactive)
